This passage reports binding signal results from paper PMC8384837, “Expanding the binding specificity for RNA recognition by a PUF domain”.

Experiment in all cases: yeast three-hybrid, YBZ-1, SC-Leu-His + 0.5 mM 3-AT, 4 days
Common to all, as to settings: tags: N-Gal4 AD-HA kept; label: inside an RPR1-promoter hybrid RNA with tandem MS2 sites; ssRNA

One assay addresses PUM1 PUF domain R4-WAS (Homo sapiens, UniProt Q14671 828-1176, N971W;H972A;Q975S). In a few lines: (§1)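 Matching RNA elements and Pumilio-1 PUF domain libraries, randomized at the three base-contacting residues of every repeat, were co-expressed from a centromeric plasmid in strain YBZ-1 (LexA–MS2 coat fusion, HIS3 reporter). The repeat regions were PCR-amplified and Illumina-sequenced from cells grown four days on SC-Leu (input) or SC-Leu-His + 0.5 mM 3-AT (selection). The interaction score is the log change in variant frequency from input to selection. It is computed in log2, with a pseudocount of 1 for absent variants.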

In a further assay the target is PUM1 PUF domain R4-RGG (Homo sapiens, UniProt Q14671 828-1176, N971R;H972G;Q975G). In a few lines:
as §1

Another assay addresses PUM1 PUF domain R4-EWH (Homo sapiens, UniProt Q14671 828-1176, N971E;H972W;Q975H). In short, it runs like this: as §1
The next assay has as its target PUM1 PUF domain R1-QFR (Homo sapiens, UniProt Q14671 828-1176, S863Q;R864F;Q867R). In a few lines:
as §1

The target in the next assay is PUM1 PUF domain R1-KRK (Homo sapiens, UniProt Q14671 828-1176, S863K;Q867K). In short, it runs like this:
as §1

The target of the next assay is PUM1 PUF domain R1-YVR (Homo sapiens, UniProt Q14671 828-1176, S863Y;R864V;Q867R). In short, it runs like this: as §1
A further assay addresses PUM1 PUF domain R1-KGV (Homo sapiens, UniProt Q14671 828-1176, S863K;R864G;Q867V). In short, it runs like this: as §1
In a further assay the target is PUM1 PUF domain R7-RSQ (Homo sapiens, UniProt Q14671 828-1176, S1079R;N1080S;E1083Q). In a few lines:
as §1

The target of another assay is PUM1 PUF domain R8-TFR (Homo sapiens, UniProt Q14671 828-1176, N1122T;Y1123F;Q1126R). In short, it runs like this: as §1
The next assay has as its target PUM1 PUF domain R8-KFF (Homo sapiens, UniProt Q14671 828-1176, N1122K;Y1123F;Q1126F). In short, it runs like this: as §1
The next assay deals with PUM1 PUF domain R3-GRR (Homo sapiens, UniProt Q14671 828-1176, C935G;Q939R). In a few lines: as §1
In the next assay the target is PUM1 PUF domain R3-RSS (Homo sapiens, UniProt Q14671 828-1176, C935R;R936S;Q939S). In a few lines: as §1
A further assay concerns the target PUM1 PUF domain R5-RRR (Homo sapiens, UniProt Q14671 828-1176, C1007R;Q1011R). In short, it runs like this:
as §1

For another assay, the target named is PUM1 PUF domain R8-RYE (Homo sapiens, UniProt Q14671 828-1176, N1122R;Q1126E). In short, it runs like this:
as §1

Another assay deals with PUM1 PUF domain R8-HFV (Homo sapiens, UniProt Q14671 828-1176, N1122H;Y1123F;Q1126V). In short, it runs like this: as §1
A further assay concerns the target PUM1 PUF domain R3-YRD (Homo sapiens, UniProt Q14671 828-1176, C935Y;Q939D). In a few lines:
as §1

For the next assay, the target named is PUM1 PUF domain R5-LHA (Homo sapiens, UniProt Q14671 828-1176, C1007L;R1008H;Q1011A). In a few lines:
as §1

Another assay addresses PUM1 PUF domain R7-ATR (Homo sapiens, UniProt Q14671 828-1176, S1079A;N1080T;E1083R). In a few lines: as §1
Another assay deals with PUM1 PUF domain R5-QPI (Homo sapiens, UniProt Q14671 828-1176, C1007Q;R1008P;Q1011I). In a few lines: as §1
Another assay addresses PUM1 PUF domain R5-RTR (Homo sapiens, UniProt Q14671 828-1176, C1007R;R1008T;Q1011R). In short, it runs like this: as §1

Chain of PUM1 PUF domain R1-YVR (Q14671 828-1176 S863Y/R864V/Q867R): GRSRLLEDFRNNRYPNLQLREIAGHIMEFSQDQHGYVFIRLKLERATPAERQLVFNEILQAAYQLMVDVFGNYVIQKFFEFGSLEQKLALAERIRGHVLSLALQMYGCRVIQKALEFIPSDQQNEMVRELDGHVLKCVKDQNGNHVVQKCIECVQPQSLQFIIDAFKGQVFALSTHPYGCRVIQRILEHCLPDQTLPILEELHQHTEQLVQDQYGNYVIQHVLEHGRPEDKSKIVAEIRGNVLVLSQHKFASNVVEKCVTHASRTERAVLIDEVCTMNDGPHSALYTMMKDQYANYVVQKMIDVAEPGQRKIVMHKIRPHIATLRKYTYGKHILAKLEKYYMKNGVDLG
Chain of PUM1 PUF domain R5-LHA (Q14671 828-1176 C1007L/R1008H/Q1011A): as the sequence (Q14671 828-1176 S863Y/R864V/Q867R) above, with Y36S, V37R, R40Q, C180L, R181H, Q184A counted along it
Chain of PUM1 PUF domain R8-KFF (Q14671 828-1176 N1122K/Y1123F/Q1126F): as the sequence (Q14671 828-1176 S863Y/R864V/Q867R) above, with Y36S, V37R, R40Q, N295K, Y296F, Q299F counted along it
Chain of PUM1 PUF domain R4-WAS (Q14671 828-1176 N971W/H972A/Q975S): as the sequence (Q14671 828-1176 S863Y/R864V/Q867R) above, with Y36S, V37R, R40Q, N144W, H145A, Q148S counted along it
Chain of PUM1 PUF domain R5-RRR (Q14671 828-1176 C1007R/Q1011R): as the sequence (Q14671 828-1176 S863Y/R864V/Q867R) above, with Y36S, V37R, R40Q, C180R, Q184R counted along it
Chain of PUM1 PUF domain R3-GRR (Q14671 828-1176 C935G/Q939R): as the sequence (Q14671 828-1176 S863Y/R864V/Q867R) above, with Y36S, V37R, R40Q, C108G, Q112R counted along it
Chain of PUM1 PUF domain R8-TFR (Q14671 828-1176 N1122T/Y1123F/Q1126R): as the sequence (Q14671 828-1176 S863Y/R864V/Q867R) above, with Y36S, V37R, R40Q, N295T, Y296F, Q299R counted along it
Chain of PUM1 PUF domain R4-RGG (Q14671 828-1176 N971R/H972G/Q975G): as the sequence (Q14671 828-1176 S863Y/R864V/Q867R) above, with Y36S, V37R, R40Q, N144R, H145G, Q148G counted along it
Chain of PUM1 PUF domain R7-RSQ (Q14671 828-1176 S1079R/N1080S/E1083Q): as the sequence (Q14671 828-1176 S863Y/R864V/Q867R) above, with Y36S, V37R, R40Q, S252R, N253S, E256Q counted along it
Chain of PUM1 PUF domain R1-QFR (Q14671 828-1176 S863Q/R864F/Q867R): as the sequence (Q14671 828-1176 S863Y/R864V/Q867R) above, with Y36Q, V37F counted along it
Chain of PUM1 PUF domain R4-EWH (Q14671 828-1176 N971E/H972W/Q975H): as the sequence (Q14671 828-1176 S863Y/R864V/Q867R) above, with Y36S, V37R, R40Q, N144E, H145W, Q148H counted along it
Chain of PUM1 PUF domain R1-KRK (Q14671 828-1176 S863K/Q867K): as the sequence (Q14671 828-1176 S863Y/R864V/Q867R) above, with Y36K, V37R, R40K counted along it
Chain of PUM1 PUF domain R3-YRD (Q14671 828-1176 C935Y/Q939D): as the sequence (Q14671 828-1176 S863Y/R864V/Q867R) above, with Y36S, V37R, R40Q, C108Y, Q112D counted along it
Chain of PUM1 PUF domain R5-QPI (Q14671 828-1176 C1007Q/R1008P/Q1011I): as the sequence (Q14671 828-1176 S863Y/R864V/Q867R) above, with Y36S, V37R, R40Q, C180Q, R181P, Q184I counted along it

In the case of “GGCUAGAACUAGUGGAUCCCCCGGCGCCCGGCGGCUCGAGCCCGGGUAAGUGUACAUAGUCUGCAUGCCGCCGGGCGCCAUGCCUGCAGGUCGACUCUAGAAAACAUG”, the values for the binding signal with PUM1 PUF domain R4-WAS, with PUM1 PUF domain R4-RGG and in the assay with PUM1 PUF domain R4-EWH were 3.76 log2 enrichment (interaction score), 1.13 log2 enrichment (interaction score) and 2.99 log2 enrichment (interaction score), respectively.
As for “GGCUAGAACUAGUGGAUCCCCCGGCGCCCGGCGGCUCGAGCCCGGGUAAGUGUAAAUCGUCUGCAUGCCGCCGGGCGCCAUGCCUGCAGGUCGACUCUAGAAAACAUG”, the binding signal with PUM1 PUF domain R1-QFR was 7.18 log2 enrichment (interaction score); in the assay with PUM1 PUF domain R1-KRK, 4.04 log2 enrichment (interaction score); in the assay with PUM1 PUF domain R1-YVR it was 6.93 log2 enrichment (interaction score); in the assay with PUM1 PUF domain R1-KGV, 4.16 log2 enrichment (interaction score).
As for “GGCUAGAACUAGUGGAUCCCCCGGCGCCCGGCGGCUCGAGCCCGGGUAAGUCUAAAUAGUCUGCAUGCCGCCGGGCGCCAUGCCUGCAGGUCGACUCUAGAAAACAUG”, the binding signal with PUM1 PUF domain R7-RSQ was 2.88 log2 enrichment (interaction score).
Turning to “GGCUAGAACUAGUGGAUCCCCCGGCGCCCGGCGGCUCGAGCCCGGGUAAGUGUAUAUAGUCUGCAUGCCGCCGGGCGCCAUGCCUGCAGGUCGACUCUAGAAAACAUG”, the binding signal with PUM1 PUF domain R4-WAS is 4.67 log2 enrichment (interaction score).
Consider “GGCUAGAACUAGUGGAUCCCCCGGCGCCCGGCGGCUCGAGCCCGGGUAAGUGUAAAUGGUCUGCAUGCCGCCGGGCGCCAUGCCUGCAGGUCGACUCUAGAAAACAUG”, for which the binding signal with PUM1 PUF domain R1-YVR is 3.38 log2 enrichment (interaction score).
On to “GGCUAGAACUAGUGGAUCCCCCGGCGCCCGGCGGCUCGAGCCCGGGUAAGGGUAAAUAGUCUGCAUGCCGCCGGGCGCCAUGCCUGCAGGUCGACUCUAGAAAACAUG”, for which the values for the binding signal with PUM1 PUF domain R8-TFR and with PUM1 PUF domain R8-KFF were 2.97 log2 enrichment (interaction score) and 2.27 log2 enrichment (interaction score), respectively.
As for “GGCUAGAACUAGUGGAUCCCCCGGCGCCCGGCGGCUCGAGCCCGGGUAAGUGUAAAUUGUCUGCAUGCCGCCGGGCGCCAUGCCUGCAGGUCGACUCUAGAAAACAUG”, the values for the binding signal in the assay with PUM1 PUF domain R1-YVR and with PUM1 PUF domain R1-KGV were 6.97 log2 enrichment (interaction score) and 3.66 log2 enrichment (interaction score), respectively.
Take “GGCUAGAACUAGUGGAUCCCCCGGCGCCCGGCGGCUCGAGCCCGGGUAAGUGUAAUUAGUCUGCAUGCCGCCGGGCGCCAUGCCUGCAGGUCGACUCUAGAAAACAUG”: the results for the binding signal with PUM1 PUF domain R3-GRR and with PUM1 PUF domain R3-RSS were 2.87 log2 enrichment (interaction score) and 3.63 log2 enrichment (interaction score), respectively.
On to “GGCUAGAACUAGUGGAUCCCCCGGCGCCCGGCGGCUCGAGCCCGGGUAAGUGUGAAUAGUCUGCAUGCCGCCGGGCGCCAUGCCUGCAGGUCGACUCUAGAAAACAUG”, for which the binding signal with PUM1 PUF domain R5-RRR was 1.36 log2 enrichment (interaction score).
With “GGCUAGAACUAGUGGAUCCCCCGGCGCCCGGCGGCUCGAGCCCGGGUAAGCGUAAAUAGUCUGCAUGCCGCCGGGCGCCAUGCCUGCAGGUCGACUCUAGAAAACAUG”, the binding signal was 4.89 log2 enrichment (interaction score) with PUM1 PUF domain R8-TFR, 3.48 log2 enrichment (interaction score) in the assay with PUM1 PUF domain R8-RYE, 2.98 log2 enrichment (interaction score) with PUM1 PUF domain R8-KFF and 3.91 log2 enrichment (interaction score) in the assay with PUM1 PUF domain R8-HFV.
In the case of “GGCUAGAACUAGUGGAUCCCCCGGCGCCCGGCGGCUCGAGCCCGGGUAAGUGUAAGUAGUCUGCAUGCCGCCGGGCGCCAUGCCUGCAGGUCGACUCUAGAAAACAUG”, the binding signal in the assay with PUM1 PUF domain R3-YRD was 3.85 log2 enrichment (interaction score); in the assay with PUM1 PUF domain R3-GRR, 0.8 log2 enrichment (interaction score); with PUM1 PUF domain R3-RSS it was 0.48 log2 enrichment (interaction score).
On to “GGCUAGAACUAGUGGAUCCCCCGGCGCCCGGCGGCUCGAGCCCGGGUAAGUGUAAAUAGUCUGCAUGCCGCCGGGCGCCAUGCCUGCAGGUCGACUCUAGAAAACAUG”, for which the binding signal with PUM1 PUF domain R4-WAS is 2.5 log2 enrichment (interaction score); with PUM1 PUF domain R4-RGG, 2.44 log2 enrichment (interaction score); with PUM1 PUF domain R5-LHA, 2.04 log2 enrichment (interaction score); with PUM1 PUF domain R5-RRR it was 2.32 log2 enrichment (interaction score); with PUM1 PUF domain R8-KFF it was 2.66 log2 enrichment (interaction score); in the assay with PUM1 PUF domain R8-HFV, 2.65 log2 enrichment (interaction score).
Regarding “GGCUAGAACUAGUGGAUCCCCCGGCGCCCGGCGGCUCGAGCCCGGGUAAGUUUAAAUAGUCUGCAUGCCGCCGGGCGCCAUGCCUGCAGGUCGACUCUAGAAAACAUG”, the binding signal in the assay with PUM1 PUF domain R7-ATR was 3.43 log2 enrichment (interaction score).
Take “GGCUAGAACUAGUGGAUCCCCCGGCGCCCGGCGGCUCGAGCCCGGGUAAGUGUUAAUAGUCUGCAUGCCGCCGGGCGCCAUGCCUGCAGGUCGACUCUAGAAAACAUG”: the binding signal with PUM1 PUF domain R5-QPI is 3.43 log2 enrichment (interaction score); with PUM1 PUF domain R5-RTR it was 2.56 log2 enrichment (interaction score); with PUM1 PUF domain R5-LHA, 4.62 log2 enrichment (interaction score); with PUM1 PUF domain R5-RRR it was 4.33 log2 enrichment (interaction score).
In the case of “GGCUAGAACUAGUGGAUCCCCCGGCGCCCGGCGGCUCGAGCCCGGGUAAGUGUCAAUAGUCUGCAUGCCGCCGGGCGCCAUGCCUGCAGGUCGACUCUAGAAAACAUG”, the binding signal with PUM1 PUF domain R5-RTR is 3.19 log2 enrichment (interaction score); with PUM1 PUF domain R5-LHA it was 3 log2 enrichment (interaction score); in the assay with PUM1 PUF domain R5-RRR it was 4.35 log2 enrichment (interaction score).
